In all, about 5,500 compounds went through this assay and about 2,000 (36%) were called active. Another 18% or so got no clear call; they are omitted. No stated cut-off is given here; in the data, active means normalized growth mostly below about 0.91 (no sharp cut-off); inconclusive means no clear call, values can overlap the other calls; inactive means mostly above about 0.92. The list shows a part of the results.
Test: chemical genetic growth profiling, strain panel (AID 1159580);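 further: tested at 20 µM; growth read once vehicle control cultures reached saturation at 30 °C; 1 = growth at the plate median or of vehicle wells; lower values mean less growth of the strain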
Settings: growth OD

Measured: normalized growth

COc1cc(-c2oc3cc(O)ccc3c(=O)c2O)cc(OC)c1OC
inactive: S. cerevisiae deletion strains, locus YAL013W, strain DEP1, hits give low values 1.01 | S. cerevisiae deletion strains, locus YBR021W, strain FUR4, hits give low values 1.02 | S. cerevisiae deletion strains, locus YBR229C, strain ROT2, hits give low values 1.01 | S. cerevisiae deletion strains, locus YCL029C, strain bik1, hits give low values 1.01 | S. cerevisiae deletion strains, locus YDL035C, strain GPR1, hits give low values 1 | S. cerevisiae deletion strains, locus YDL074C, strain BRE1, hits give low values 0.996 | S. cerevisiae deletion strains, locus YDL101C, strain DUN1, hits give low values 0.999 | S. cerevisiae deletion strains, locus YDL134C, strain PPH21, hits give low values 1 | S. cerevisiae deletion strains, locus YDL185W, strain tfp1, hits give low values 0.996 | S. cerevisiae deletion strains, locus YDL192W, strain arf1, hits give low values 0.999 | S. cerevisiae deletion strains, locus YDR101C, strain arx1, hits give low values 1 | S. cerevisiae deletion strains, locus YDR150W, strain NUM1, hits give low values 1.01 | S. cerevisiae deletion strains, locus YDR162C, strain NBP2, hits give low values 0.989 | S. cerevisiae deletion strains, locus YDR318W, strain mcm21, hits give low values 1.02 | S. cerevisiae deletion strains, locus YDR388W, hits give low values 0.999 | S. cerevisiae deletion strains, locus YDR502C, strain sam2, hits give low values 1 | S. cerevisiae deletion strains, locus YEL061C, strain CIN8, hits give low values 0.998 | S. cerevisiae deletion strains, locus YER110C, hits give low values 1.01 | S. cerevisiae deletion strains, locus YER155C, strain BEM2, hits give low values 1.02 | S. cerevisiae deletion strains, locus YER167W, strain BCK2, hits give low values 1.02 | S. cerevisiae deletion strains, locus YGL078C, strain dbp3, hits give low values 0.995 | S. cerevisiae deletion strains, locus YGL086W, strain mad1, hits give low values 1.02 | S. cerevisiae deletion strains, locus YGL248W, strain PDE1, hits give low values 1 | S. cerevisiae deletion strains, locus YGR078C, strain PAC10, hits give low values 0.989 | S. cerevisiae deletion strains, locus YGR135W, strain pre9, hits give low values 0.981 | S. cerevisiae deletion strains, locus YGR229C, strain SMI1, hits give low values 0.98 | S. cerevisiae deletion strains, locus YGR252W, strain gcn5, hits give low values 1.06 | S. cerevisiae deletion strains, locus YHR030C, strain SLT2, hits give low values 1.01 | S. cerevisiae deletion strains, locus YHR079C, strain IRE1 (second series), hits give low values 1.01 | S. cerevisiae deletion strains, locus YHR094C, strain hxt1, hits give low values 1.01 | S. cerevisiae deletion strains, locus YHR129C, strain ARP1, hits give low values 0.998 | S. cerevisiae deletion strains, locus YHR200W, strain rpn10, hits give low values 1.01 | S. cerevisiae deletion strains, locus YIL066C, strain RNR3, hits give low values 1 | S. cerevisiae deletion strains, locus YIL073C, strain SPO22, hits give low values 1.05 | S. cerevisiae deletion strains, locus YIL125W, strain kgd1, hits give low values 1.01 | S. cerevisiae deletion strains, locus YIR030C, strain dcg1, hits give low values 1.01 | S. cerevisiae deletion strains, locus YJL095W, strain BCK1, hits give low values 0.984 | S. cerevisiae deletion strains, locus YJL134W, strain LCB3, hits give low values 0.996 | S. cerevisiae deletion strains, locus YJL168C, strain set2, hits give low values 1.01 | S. cerevisiae deletion strains, locus YJL187C, strain SWE1 (second series), hits give low values 0.99 | S. cerevisiae deletion strains, locus YJR043C, strain POL32, hits give low values 1.01 | S. cerevisiae deletion strains, locus YJR075W, strain HOC1, hits give low values 1.01 | S. cerevisiae deletion strains, locus YKL009W, strain mrt4, hits give low values 1.04 | S. cerevisiae deletion strains, locus YKL068W, hits give low values 0.998 | S. cerevisiae deletion strains, locus YKL085W, strain MDH1 (second series), hits give low values 1.02 | S. cerevisiae deletion strains, locus YKL085W, strain MDH1, hits give low values 1.02 | S. cerevisiae deletion strains, locus YKL190W, strain CNB1, hits give low values 1.01 | S. cerevisiae deletion strains, locus YKR001C, strain vps1, hits give low values 1.01 | S. cerevisiae deletion strains, locus YLR039C, strain RIC1, hits give low values 1.02 | S. cerevisiae deletion strains, locus YLR058C, strain SHM2, hits give low values 0.999 | S. cerevisiae deletion strains, locus YLR102C, strain apc9, hits give low values 1.01 | S. cerevisiae deletion strains, locus YLR262C, strain YPT6, hits give low values 0.979 | S. cerevisiae deletion strains, locus YLR268W, strain sec22, hits give low values 1 | S. cerevisiae deletion strains, locus YLR330W, strain CHS5, hits give low values 1 | S. cerevisiae deletion strains, locus YLR342W, strain FKS1 (second series), hits give low values 1.05 | S. cerevisiae deletion strains, locus YLR371W, strain rom2, hits give low values 1.02 | S. cerevisiae deletion strains, locus YLR418C, strain cdc73, hits give low values 0.974 | S. cerevisiae deletion strains, locus YML016C, strain PPZ1, hits give low values 1 | S. cerevisiae deletion strains, locus YML032C, strain rad52, hits give low values 1.03 | S. cerevisiae deletion strains, locus YML124C, strain tub3, hits give low values 1.01 | S. cerevisiae deletion strains, locus YMR078C, strain ctf18, hits give low values 1.02 | S. cerevisiae deletion strains, locus YMR223W, strain ubp8, hits give low values 1.01 | S. cerevisiae deletion strains, locus YMR263W, strain SAP30, hits give low values 1.01 | S. cerevisiae deletion strains, locus YMR307W, strain GAS1, hits give low values 0.995 | S. cerevisiae deletion strains, locus YNL067W, strain RPL9B, hits give low values 0.986 | S. cerevisiae deletion strains, locus YNL128W, strain TEP1, hits give low values 0.996 | S. cerevisiae deletion strains, locus YNL153C, strain GIM3, hits give low values 0.986 | S. cerevisiae deletion strains, locus YNL233W, strain BNI4, hits give low values 0.969 | S. cerevisiae deletion strains, locus YNL250W, strain rad50, hits give low values 1 | S. cerevisiae deletion strains, locus YNL271C, strain bni1, hits give low values 1.02 | S. cerevisiae deletion strains, locus YNL298W, strain CLA4, hits give low values 1.01 | S. cerevisiae deletion strains, locus YNL307C, strain MCK1, hits give low values 1.02 | S. cerevisiae deletion strains, locus YNL322C, strain KRE1, hits give low values 1 | S. cerevisiae deletion strains, locus YNR052C, strain pop2, hits give low values 1.02 | S. cerevisiae deletion strains, locus YOL006C, strain TOP1, hits give low values 0.999 | S. cerevisiae deletion strains, locus YOL012C, strain htz1 1.14 | S. cerevisiae deletion strains, locus YOL147C, strain pex11, hits give low values 1.01 | S. cerevisiae deletion strains, locus YOR061W, strain CKA2, hits give low values 1 | S. cerevisiae deletion strains, locus YOR069W, strain VPS5, hits give low values 1 | S. cerevisiae deletion strains, locus YOR136W, strain idh2, hits give low values 1.02 | S. cerevisiae deletion strains, locus YOR144C, strain elg1, hits give low values 1 | S. cerevisiae deletion strains, locus YOR184W, strain ser1, hits give low values 1.04 | S. cerevisiae deletion strains, locus YOR316C, strain cot1, hits give low values 1 | S. cerevisiae deletion strains, locus YPL055C, strain LGE1, hits give low values 1 | S. cerevisiae deletion strains, locus YPL241C, strain CIN2, hits give low values 1.01 | S. cerevisiae deletion strains, locus YPR119W, strain clb2, hits give low values 1 | S. cerevisiae deletion strains, locus YPR141C, strain kar3, hits give low values 1.01 | S. cerevisiae deletion strains, locus YPR163C, strain tif3, hits give low values 0.991 | S. cerevisiae deletion strains, locus YPR167C, strain met16, hits give low values 1.01 | S. cerevisiae deletion strains, strain wtn01, hits give low values 1 | S. cerevisiae strains, strain wild type, hits give low values 0.994
